Experimental findings from PubChem BioAssay are described below.

Calls of active or inactive are those of the source.

Assay [1] relates to Plasmodium falciparum Sir2 (PF13_0152, Sir2A). Put plainly: pfSir2 binders on small-molecule microarrays, primary screen, biochemical, small-molecule microarray, 635 nm fluorescence (AID 1098).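 Note: score merges spot fluorescence intensity with its signal-to-noise ratio.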 As to conditions: small-molecule microarray binding, fluorescence 635 nm; higher = more signal.
A short description of assay [2]: small-molecule microarray binders of probe aDKK1, primary screen, biochemical, biotinylated probe, 635/667 nm fluorescence (AID 1099).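 Note: score merges 667nm spot fluorescence with signal to noise across triplicate slides.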 As to conditions: higher = more signal.
Assay [3] can be described thus: small-molecule microarray binders of probe aCHRDL2, primary screen, biochemical, biotinylated probe, 635/667 nm fluorescence (AID 1100). As to conditions: higher = more signal.
A short description of assay [4]: splicing luciferase reporter signal modulators, primary screen, spliceosome inhibition project, cell-based, HEK293, splice +/- reporter (AID 1101).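 Note: HEK293 cells carrying a splicing-competent luciferase reporter gene; test concentration not given here.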 As to conditions: luminescence, 24 h, higher = more signal, called active from +8 up or from −8 down. In general terms: A reporter such as luciferase makes a cellular process visible.
In assay [5] the target is Fibroblast growth factor 10 (Homo sapiens) (UniProt O15520). Put plainly: FGF10 binders on small-molecule microarrays, primary screen, biochemical, small-molecule microarray, 635 nm fluorescence (AID 1102). As to conditions: FGF10 binding, fluorescence 635 nm, higher = more signal.
Sequence of Fibroblast growth factor 10 (Homo sapiens) (O15520 whole entry, looked up): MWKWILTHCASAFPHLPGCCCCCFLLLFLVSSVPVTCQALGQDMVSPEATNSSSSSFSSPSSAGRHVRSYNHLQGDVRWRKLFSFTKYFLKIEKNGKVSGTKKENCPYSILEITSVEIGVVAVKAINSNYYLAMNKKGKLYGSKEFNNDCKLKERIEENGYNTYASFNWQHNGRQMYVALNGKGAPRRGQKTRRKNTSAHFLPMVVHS
The test system of assay [6] is glycogen synthase kinase-3 (GSK3A per assay name; protocol says GSK3B). Kind of assay: GSK3 binders on small-molecule microarrays, primary screen, biochemical, small-molecule microarray, 635 nm fluorescence, GSK3A (AID 1103). Note: the record names both GSK3A and GSK3B. As to conditions: small-molecule microarray binding, fluorescence 635 nm; higher = more signal.
The target in assay [7] is Epidermal growth factor receptor (Homo sapiens) (UniProt P00533). Kind of assay: EGFR binders on small-molecule microarrays, primary screen, biochemical, small-molecule microarray, 635 nm fluorescence (AID 1104).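 Note: score merges 667 nm emission intensity with spot signal to noise over triplicate slides.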 As to conditions: EGFR binding, higher = more signal.
Sequence of Epidermal growth factor receptor (Homo sapiens) (P00533 whole entry, looked up): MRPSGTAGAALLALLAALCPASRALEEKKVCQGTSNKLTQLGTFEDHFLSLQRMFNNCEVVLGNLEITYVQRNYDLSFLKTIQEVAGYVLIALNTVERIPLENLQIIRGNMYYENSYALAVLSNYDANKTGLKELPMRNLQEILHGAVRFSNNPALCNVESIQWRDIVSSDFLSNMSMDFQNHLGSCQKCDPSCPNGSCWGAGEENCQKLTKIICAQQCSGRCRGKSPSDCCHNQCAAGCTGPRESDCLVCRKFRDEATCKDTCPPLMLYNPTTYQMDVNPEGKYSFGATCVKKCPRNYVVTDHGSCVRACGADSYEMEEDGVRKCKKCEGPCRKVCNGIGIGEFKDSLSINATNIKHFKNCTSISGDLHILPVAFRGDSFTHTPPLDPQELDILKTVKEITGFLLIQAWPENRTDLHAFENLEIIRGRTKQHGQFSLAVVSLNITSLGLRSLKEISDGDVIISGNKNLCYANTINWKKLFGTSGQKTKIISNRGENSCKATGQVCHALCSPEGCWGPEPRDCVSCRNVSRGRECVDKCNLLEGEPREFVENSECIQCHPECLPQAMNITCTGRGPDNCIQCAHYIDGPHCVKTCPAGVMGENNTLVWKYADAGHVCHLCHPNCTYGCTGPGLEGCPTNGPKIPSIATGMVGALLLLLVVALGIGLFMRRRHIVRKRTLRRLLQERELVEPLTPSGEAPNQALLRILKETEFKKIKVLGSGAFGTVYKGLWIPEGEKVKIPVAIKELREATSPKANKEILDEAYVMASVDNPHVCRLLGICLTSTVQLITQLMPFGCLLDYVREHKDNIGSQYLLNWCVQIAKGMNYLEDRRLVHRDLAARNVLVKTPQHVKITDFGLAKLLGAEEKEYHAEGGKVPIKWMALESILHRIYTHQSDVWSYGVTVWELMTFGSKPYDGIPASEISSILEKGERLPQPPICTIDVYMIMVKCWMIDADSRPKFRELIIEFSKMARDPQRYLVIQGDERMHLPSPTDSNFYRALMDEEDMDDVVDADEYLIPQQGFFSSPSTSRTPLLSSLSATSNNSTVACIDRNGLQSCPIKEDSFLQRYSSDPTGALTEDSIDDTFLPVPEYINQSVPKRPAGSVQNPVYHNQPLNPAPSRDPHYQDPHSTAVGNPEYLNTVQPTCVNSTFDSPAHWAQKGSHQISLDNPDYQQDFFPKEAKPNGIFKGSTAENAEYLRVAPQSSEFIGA
Assay [8] deals with Follistatin-related protein 3 (Homo sapiens) (UniProt O95633). Kind of assay: FSTL3 binders on small-molecule microarrays, primary screen, biochemical, small-molecule microarray, 635 nm fluorescence (AID 1105).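 Note: score merges emission near 667 nm and signal to noise per printed spot across three slides.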 As to conditions: FSTL3 binding, higher = more signal.
Sequence of Follistatin-related protein 3 (Homo sapiens) (O95633 whole entry, looked up): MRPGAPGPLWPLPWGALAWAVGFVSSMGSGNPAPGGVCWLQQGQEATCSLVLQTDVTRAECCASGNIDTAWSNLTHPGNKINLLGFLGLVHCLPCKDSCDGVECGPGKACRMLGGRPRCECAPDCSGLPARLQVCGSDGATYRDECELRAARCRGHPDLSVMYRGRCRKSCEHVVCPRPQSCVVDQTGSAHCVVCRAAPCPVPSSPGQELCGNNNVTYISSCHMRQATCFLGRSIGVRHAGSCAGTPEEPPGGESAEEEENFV
Assay [9] addresses Dickkopf-related protein 1 (Homo sapiens) (UniProt O94907). Put plainly: DKK1 binders on small-molecule microarrays, primary screen, biochemical, small-molecule microarray, 635 nm fluorescence scan (AID 1106).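 Note: score merges emission near 667 nm with signal to noise over three replicate slides.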 As to conditions: DKK1 binding, higher = more signal.
For assay [10], the system named is Inhibin beta A chain (activin A). Put plainly: INHBA (activin A) binders on microarrays, primary screen, biochemical, small-molecule microarray, 635 nm fluorescence scan (AID 1107).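 Note: mouse activin A protein probed at 4.33 µg/mL on printed slides; score merges bound-protein fluorescence near 667 nm with spot signal-to-noise.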 As to conditions: small-molecule microarray binding, higher = more signal.
For assay [11], the system named is Human papillomavirus type 1a protein E7 (residues 44-93). Kind of assay: HPV1a E7 fragment binders on microarrays, primary screen, biochemical, small-molecule microarray, residues 44-93, 635 nm fluorescence (AID 1108).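 Note: E7 fragment applied at 1 µg/mL in TBST for 1 h at 4 C; score combines spot fluorescence with its signal to noise ratio.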 As to conditions: small-molecule microarray binding, fluorescence 635 nm; higher = more signal.
A short description of assay [12]: modulators of HCV replicon luciferase signal, primary screen, HCV replication inhibitor project, Huh7 cells, luciferase reporter (AID 1109).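 Note: huh7 hepatoma cells harbouring a luciferase neomycin HCV replicon reporter; luciferase luminescence as measure of HCV replicon replication; test concentration not given here.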 As to conditions: 48 h, higher = more signal.
In assay [13] the target is Left-right determination factor 2 (Homo sapiens) (UniProt O00292). Put plainly: LEFTY2 binders on small-molecule microarrays, primary screen, biochemical, small-molecule microarray, 635 nm fluorescence scan (AID 1110). As to conditions: LEFTY2 binding, higher = more signal.
Sequence of Left-right determination factor 2 (Homo sapiens) (O00292 whole entry, looked up): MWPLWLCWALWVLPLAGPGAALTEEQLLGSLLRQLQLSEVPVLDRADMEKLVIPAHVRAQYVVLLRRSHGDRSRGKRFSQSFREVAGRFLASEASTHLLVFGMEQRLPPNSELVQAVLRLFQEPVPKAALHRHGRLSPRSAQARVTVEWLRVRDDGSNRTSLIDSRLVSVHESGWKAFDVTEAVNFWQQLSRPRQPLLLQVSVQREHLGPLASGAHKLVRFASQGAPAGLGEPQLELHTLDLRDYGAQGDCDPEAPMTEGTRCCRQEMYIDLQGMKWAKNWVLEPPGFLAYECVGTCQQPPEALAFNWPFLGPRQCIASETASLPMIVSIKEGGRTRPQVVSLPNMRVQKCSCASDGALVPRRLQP
Assay [14] has as its target Calmodulin-1 (Homo sapiens) (UniProt P0DP23). Kind of assay: CALM1 binders on microarrays, EGTA buffer, profiling panel, biochemical, small-molecule microarray, Cy5-labelled CALM1 (AID 1111).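 Note: labelled calmodulin applied in Tris saline Tween buffer holding calcium plus EGTA and DTT.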 As to conditions: Cy5-CALM1 binding fluorescence, higher = more signal.
The target is the same in assay [15]. Put plainly: calcium-bound CALM1 binders on microarrays, profiling panel, artefact control for SMM control-protein annotation, biochemical, small-molecule microarray, Cy5-labelled CALM1, plus calcium (AID 1112).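 Note: score merges spot fluorescence with signal to noise from triplicate slides.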 As to conditions: Cy5-CALM1 binding fluorescence, higher = more signal.
A short description of assay [16]: small-molecule microarray binders of probe aWnt5a, primary screen, biochemical, biotinylated probe, 635/667 nm fluorescence (AID 1113).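 Note: score merges 667 nm fluorescence intensity with signal-to-noise per printed feature.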 As to conditions: higher = more signal.
Assay [17] is described as follows: small-molecule microarray binders of probe aShh, primary screen, biochemical, biotinylated probe, 635/667 nm fluorescence (AID 1114).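 Note: probe is biotin-labelled aShh protein from a stem cell growth factor screen; measures binding of labelled protein to compounds printed on the slide; score merges feature fluorescence at 667 nm with signal-to-noise.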 As to conditions: higher = more signal.
The nature of assay [18]: small-molecule microarray binders of probe aNog, primary screen, biochemical, biotinylated probe, 635/667 nm fluorescence (AID 1115).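 Note: probe is biotinylated aNog protein used at 0.15 µg/mL for 1 h at 4 C; z-score combines 667 nm fluorescence of each spot with its signal to noise.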 As to conditions: higher = more signal.
Assay [19] has as its target Torsin-1A-interacting protein 1 (Homo sapiens) (UniProt Q5JTV8). Put plainly: LAP1 binders from COS7 cell lysate, primary screen, small-molecule microarray, 635/667 nm fluorescence (AID 1116). As to conditions: COS7-hLAP1 lysate binding, 635 nm fluorescence, higher = more signal.
In assay [20] the target is Alpha-bungarotoxin (Bungarus multicinctus) (UniProt P60615). Kind of assay: alpha-bungarotoxin binders on microarray, profiling panel, artefact control for SMM control protein annotation, biochemical, small-molecule microarray, Alexa647 label, 635/667 nm fluorescence (AID 1117). As to conditions: alpha-BTX-A647 binding fluorescence, higher = more signal.
Sequence of Alpha-bungarotoxin (Bungarus multicinctus) (P60615 whole entry, looked up): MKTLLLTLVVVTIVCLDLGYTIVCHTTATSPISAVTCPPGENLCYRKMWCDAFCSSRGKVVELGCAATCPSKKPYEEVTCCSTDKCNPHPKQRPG

Sequence of Dickkopf-related protein 1 (Homo sapiens) (O94907 whole entry, looked up): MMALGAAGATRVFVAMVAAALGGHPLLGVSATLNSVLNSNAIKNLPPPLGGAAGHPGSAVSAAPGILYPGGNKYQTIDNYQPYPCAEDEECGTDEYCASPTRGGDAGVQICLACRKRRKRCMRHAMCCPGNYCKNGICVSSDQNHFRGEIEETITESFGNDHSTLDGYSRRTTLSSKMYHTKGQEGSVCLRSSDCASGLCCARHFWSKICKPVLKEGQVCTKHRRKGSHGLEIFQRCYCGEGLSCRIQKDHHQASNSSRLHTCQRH
Sequence of Torsin-1A-interacting protein 1 (Homo sapiens) (Q5JTV8 whole entry, looked up): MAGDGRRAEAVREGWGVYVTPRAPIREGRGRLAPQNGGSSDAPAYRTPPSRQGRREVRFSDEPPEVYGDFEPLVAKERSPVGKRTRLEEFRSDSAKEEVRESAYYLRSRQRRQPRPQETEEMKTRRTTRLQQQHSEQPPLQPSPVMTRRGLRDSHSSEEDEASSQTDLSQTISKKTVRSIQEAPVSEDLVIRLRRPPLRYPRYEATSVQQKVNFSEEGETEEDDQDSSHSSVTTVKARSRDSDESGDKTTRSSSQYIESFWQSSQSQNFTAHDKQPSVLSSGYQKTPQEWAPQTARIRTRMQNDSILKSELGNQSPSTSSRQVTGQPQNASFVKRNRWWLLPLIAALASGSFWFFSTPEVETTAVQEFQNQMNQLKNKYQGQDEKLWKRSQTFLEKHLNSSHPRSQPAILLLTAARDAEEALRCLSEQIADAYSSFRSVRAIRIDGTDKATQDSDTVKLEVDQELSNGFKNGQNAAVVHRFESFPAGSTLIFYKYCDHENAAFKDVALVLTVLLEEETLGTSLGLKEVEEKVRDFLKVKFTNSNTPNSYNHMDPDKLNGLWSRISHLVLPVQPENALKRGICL

`CC(=O)OC[C@H]1O[C@H](C#CCC2CCCCC2)C=C[C@@H]1OC(C)=O`: the composite z-score in [1] is 1.26; in assay [2], -0.215; in assay [3] it was -0.595; in [5], 1.04; in assay [6] it was 0.719; in assay [7] it was 0.362. For the same compound, the composite z-score in [8] is 0.674; in assay [9] it was 0.668; in [10], -0.222; in assay [11], 1.12; in assay [13] it was 0.992; in assay [14], 0.235. Also, the composite z-score in assay [15] was -0.26; in [16], -0.154; in assay [17], 0.194; in [18], 0.129; in assay [19], 0.471; in assay [20] it was 0.36. For the same compound, the z-score in assay [4] was -0.531 (inactive); in assay [12] it was -2.57.
`CCOC(=O)CCN1C(=O)[C@H]2[C@H]3[C@H](O)[C@H](O)CC(=NNC(=O)OCc4ccccc4)[C@H]3CC[C@H]2C1=O`: the composite z-score in [1] is 0.108; in [2], -0.467; in [3], -1.17; in [5] it was -0.193; in assay [6] it was -0.296; in assay [7], 0.345. Moreover, the composite z-score is 0.373 in assay [8]; 0.766 in assay [9]; 1.62 in assay [10]; -0.994 in [11]; 0.863 in assay [13]; -1.01 in [14]. Also, the composite z-score in [15] was -1.23; in [16], -0.0045; in [17], -0.138; in assay [18], -0.0091; in [19], 0.264; in [20] it was -0.245. Besides, the figures for the z-score in assay [4] and in assay [12] were 0.325 (inactive) and 0.283, respectively.
On to `COC(=O)[C@H](C)NC(=O)CC=C[C@@H](C)[C@@H]1C=C[C@H](O)[C@@H](CO)O1`, for which the composite z-score in assay [1] was 0.141; in assay [2] it was -0.607; in assay [3], -1.28; in assay [5], 0.6; in [6], 0.902; in [7] it was 0.643. For the same compound, the composite z-score is 0.948 in [8]; 1.3 in assay [9]; 0.229 in assay [10]; 0.075 in assay [11]; 1.14 in assay [13]; -0.698 in assay [14]. For the same compound, the composite z-score was -1.35 in assay [15]; -0.0799 in [16]; -0.0474 in assay [17]; -0.0926 in [18]; 0.326 in assay [19]; -0.392 in assay [20]. Moreover, the z-score was 0.386 (inactive) in assay [4] and -0.0833 in [12].
Turning to `COC(=O)[C@@H]1CC[C@H](C)[C@@H](c2ccc(Br)cc2)N1C[C@H](O)CN=[N+]=[N-]`, the composite z-score in assay [1] is 0.0722; in assay [2], -0.234; in assay [3], 0.0248; in assay [5], 0.248; in [6] it was -0.154; in [7], 0.385. Besides, the composite z-score in [8] was -0.347; in assay [9], -0.148; in assay [10] it was 0.616; in assay [11], 0.0343; in [13] it was 0.346; in [14], 0.0364. For the same compound, the composite z-score in assay [15] is 0.123; in assay [16], 0.14; in assay [17] it was -0.0243; in [18] it was -0.183; in assay [19] it was -0.133; in assay [20] it was 0.426. Further, the z-score is -0.812 (inactive) in [4] and -0.0104 in [12].
On to `C=CCOCC1CN2[C@@H](CC[C@@H](C)[C@@H]2c2ccc(Br)cc2)C(=O)O1` (stereo not given in full), for which the composite z-score was -0.316 in [1]; -0.182 in assay [2]; -0.165 in assay [3]; -0.342 in assay [5]; -0.255 in [6]; -0.014 in assay [7]. The composite z-score in assay [8] was -0.293; in assay [9], 0.0635; in [10], 0.757; in assay [11], 0.157; in assay [13], 0.0328; in assay [14], -0.457. Besides, the composite z-score is -0.78 in assay [15]; -0.219 in assay [16]; -0.154 in assay [17]; -0.196 in [18]; 0.0323 in assay [19]; 0.101 in [20]. Also, the z-score is 0.597 (inactive) in assay [4] and -0.121 in assay [12].
